Test results as given in PubChem BioAssay (Tox21).
Records with an inconclusive call do not appear. Active and inactive are the calls of the source. Unless noted, calls come from the whole dose curve; as a rule, active = well fitted curve in the direction sought with a large enough effect in the repeat runs; inconclusive = weak or mixed curves; inactive = no such curve, though single readings can be large; an effect the other way counts as inactive or inconclusive.

Legend:
[1] = target: Retinoic acid receptor RXR-alpha (Homo sapiens) (UniProt P19793); assay: qHTS assay to identify small molecule agonists of the RXR signaling pathway (AID 1159527; calls by dose curve; note: nearly all actives have a fitted effect of over 35% in size)
Chain of Retinoic acid receptor RXR-alpha (Homo sapiens) (P19793 whole entry, looked up): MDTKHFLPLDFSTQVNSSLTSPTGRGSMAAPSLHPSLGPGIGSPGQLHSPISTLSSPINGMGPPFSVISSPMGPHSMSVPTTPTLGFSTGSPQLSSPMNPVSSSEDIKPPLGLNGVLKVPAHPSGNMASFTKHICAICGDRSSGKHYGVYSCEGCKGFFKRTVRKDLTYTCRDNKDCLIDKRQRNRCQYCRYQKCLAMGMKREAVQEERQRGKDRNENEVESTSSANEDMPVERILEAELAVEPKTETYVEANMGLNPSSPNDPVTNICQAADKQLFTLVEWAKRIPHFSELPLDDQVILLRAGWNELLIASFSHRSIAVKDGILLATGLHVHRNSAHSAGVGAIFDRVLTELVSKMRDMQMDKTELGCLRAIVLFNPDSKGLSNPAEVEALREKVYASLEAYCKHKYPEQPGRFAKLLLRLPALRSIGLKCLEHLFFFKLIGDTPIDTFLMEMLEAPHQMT
In short: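 Cells plated at 2,000/well, rested 5 hr at 37 C, pin-dosed with DMSO compound solutions, incubated 16 hr, then loaded with B/G FRET substrate for 2 hr at RT before dual-emission fluorescence reading.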

[2] = qHTS assay to identify small molecule agonists of the RXR signaling pathway - cell viability counter screen (AID 1159529);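 note: HEK 293T cells carrying an RXR-alpha UAS beta-lactamase reporter; series mostly up to about 77 µM; nearly all actives have a fitted effect of over 50% in size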
In short: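 Steps: seed RXR-alpha-UAS-bla HEK 293T cells in assay medium containing 2% charcoal-stripped FBS; incubate 5 hr; add compounds in DMSO; incubate 16 hr at 37 C; after the bla read, add CellTiter-Glo and read luminescence at 30 min.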

[3] = qHTS assay to identify small molecule antagonists of the retinoic acid receptor (RAR) signaling pathway (AID 1159552; note: nearly all actives have a fitted effect of over 50% in size)
In short: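 Retinol at 1 uM final stimulated RARE-luciferase expression in C3RL4 cells exposed to test compounds for 6 hr at 37 C. Reduced luminescence, read 30 min after detection reagent, indicated pathway antagonism.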

[4] = qHTS assay to identify small molecule antagonists of the estrogen related receptor (ERR) signaling pathway from Tox21 library - cell viability counter screen (AID 1224834); note: nearly all actives have a fitted effect of over 30% in size
In short: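 After 17.5 h of compound exposure at 37 C, ERR cells are incubated with CellTiter-Fluor for 30 min and fluorescence intensity serves as the viability measure.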

[5] = target: Luciferin 4-monooxygenase (Photinus pyralis) (UniProt P08659); assay: qHTS assay to identify small molecule inhibitors of firefly luciferase (AID 1224835); note: series mostly up to about 120 µM; nearly all actives have a fitted effect of over 25% in size
Chain of Luciferin 4-monooxygenase (Photinus pyralis) (P08659 whole entry, looked up): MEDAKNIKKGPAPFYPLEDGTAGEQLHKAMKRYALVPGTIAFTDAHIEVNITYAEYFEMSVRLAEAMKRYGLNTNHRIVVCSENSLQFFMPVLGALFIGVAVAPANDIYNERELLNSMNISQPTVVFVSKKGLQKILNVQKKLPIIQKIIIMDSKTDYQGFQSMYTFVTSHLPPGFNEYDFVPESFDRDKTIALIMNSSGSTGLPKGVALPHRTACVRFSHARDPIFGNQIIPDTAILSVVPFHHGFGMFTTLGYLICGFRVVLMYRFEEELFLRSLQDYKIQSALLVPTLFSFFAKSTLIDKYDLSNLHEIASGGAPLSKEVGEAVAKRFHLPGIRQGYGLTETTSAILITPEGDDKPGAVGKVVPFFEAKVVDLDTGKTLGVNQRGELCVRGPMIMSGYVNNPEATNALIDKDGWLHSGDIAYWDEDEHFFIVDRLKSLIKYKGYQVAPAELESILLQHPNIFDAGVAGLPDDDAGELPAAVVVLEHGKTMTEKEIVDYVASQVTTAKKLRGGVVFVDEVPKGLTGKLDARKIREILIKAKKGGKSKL
In short: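 Inhibition of purified Photinus luciferase is measured by luminescence. Substrate levels (D-luciferin, ATP) sit at their KM values. Each compound is tested in a concentration series.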

[6] = qHTS assay to identify small molecule agonists of the constitutive androstane receptor (CAR) signaling pathway - cell viability counter screen (AID 1224836); note: series mostly up to about 92 µM; nearly all actives have a fitted effect of over 45% in size
In short: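 Cells were seeded and incubated 4 hrs. Compounds were added across 15 concentrations together with PK11195 at 0.75 uM final. Plates were incubated 23 hrs at 37 C. CellTiter-Fluor was added and fluorescence measured.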

[7] = qHTS assay to identify small molecule antagonists of the constitutive androstane receptor (CAR) signaling pathway - cell viability counter screen (AID 1224837); note: series mostly up to about 92 µM; nearly all actives have a fitted effect of over 45% in size
In short: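 Counter screen run in HepG2-CYP2B6-hCAR cells: 4 hr settle, compound titration (15 concentrations) with 50 nM CITCO, 23 hr at 37 C/5% CO2, CellTiter-Fluor fluorescence.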

[8] = qHTS assay to identify small molecule antagonists of the estrogen related receptor signaling pathway with the pleiotropic PPARgamma coactivator (PGC) from Tox21 10K library - cell viability counter screen (AID 1224840; active = well fitted cell-killing curve with a large enough effect in the repeat runs, not every such curve was filed as active; note: nearly all actives have a fitted effect of over 40% in size)
In short: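 Following seeding of 2,000 PGC/ERR cells/well and 6 hours' incubation, test compounds were delivered in DMSO. The plates then sat 17.5 hours at 37 C before a fluorogenic live-cell protease reagent (CellTiter-Fluor) was read after 30 min.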

[9] = qHTS assay to identify small molecule antagonists of the estrogen related receptor signaling pathway with the pleiotropic PPARgamma coactivator (PGC) from Tox21 10K library (AID 1224841; call rule not given here; note: series mostly up to about 92 µM; actives are mostly falling curves and most rising ones were filed inactive; nearly all actives have a fitted effect of over 50% in size)
In short: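 qHTS antagonist format: PGC/ERR cells, 2k/well, compound in DMSO by pin transfer after 6 h attachment, 18 h treatment at 37 C, One-Glo luminescence read at 30 min.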

[10] = qHTS assay to identify small molecule agonists of the estrogen related receptor signaling pathway with the pleiotropic PPARgamma coactivator (PGC) from Tox21 10K library (AID 1224842); note: nearly all actives have a fitted effect of over 15% in size
In short: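 Luminescence from One-Glo (30 min, room temperature) measured after PGC/ERR cells had 18 h at 37 C with pinned compound (23 nL in DMSO). Cells had been seeded at 2,000 per well and pre-incubated 6 h.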

[11] = target: Nuclear receptor subfamily 1 group I member 3 (Homo sapiens) (UniProt Q14994); assay: qHTS assay to identify small molecule antagonists of the constitutive androstane receptor (CAR) signaling pathway (AID 1224838);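 note: HepG2 cells stably expressing hCAR with CYP2B6 luciferase reporter stimulated by CITCO; nearly all actives have a fitted effect of over 40% in size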
Chain of Nuclear receptor subfamily 1 group I member 3 (Homo sapiens) (Q14994 whole entry, looked up): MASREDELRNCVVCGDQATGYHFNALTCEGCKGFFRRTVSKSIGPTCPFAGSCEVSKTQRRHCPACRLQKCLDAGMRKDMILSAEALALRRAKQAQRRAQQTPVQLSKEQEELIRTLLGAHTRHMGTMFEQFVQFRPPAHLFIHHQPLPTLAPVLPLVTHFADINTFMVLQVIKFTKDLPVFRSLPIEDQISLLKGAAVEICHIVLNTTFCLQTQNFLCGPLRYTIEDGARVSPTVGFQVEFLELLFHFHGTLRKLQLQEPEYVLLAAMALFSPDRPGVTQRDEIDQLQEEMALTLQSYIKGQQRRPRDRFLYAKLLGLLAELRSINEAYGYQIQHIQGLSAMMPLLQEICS
In short: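 Cell line: HepG2 double-stable for hCAR and CYP2B6-2.2kb reporter. Agonist: CITCO, 50 nM final. Compounds: 15 concentrations, 24 h, 37 C. Detection: ONE-Glo luminescence.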

[12] = target: Nuclear receptor subfamily 1 group I member 3 (Homo sapiens) (UniProt Q14994); assay: qHTS assay to identify small molecule agonists of the constitutive androstane receptor (CAR) signaling pathway (AID 1224839);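 note: HepG2 cells stably carrying human CAR and a CYP2B6 luciferase reporter; series mostly up to about 92 µM; nearly all actives have a fitted effect of over 15% in size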
In short: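 Cells were plated and incubated 4 hrs, then dosed with compounds at 15 concentrations. PK11195 was added to 0.75 uM final. After 24 hrs at 37 C, luciferase luminescence was measured.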

[13] = qHTS assay to identify small molecule antagonists of the retinoid acid receptor (RAR) signaling pathway - cell viability counter screen (AID 1159551); note: nearly all actives have a fitted effect of over 35% in size
In short: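 Retinol-stimulated (1 uM final) C3RL4 cells, compound 6 h, 37 C; readout CellTiter-Glo luminescence (ATP) after 30 min RT incubation.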

[14] = qHTS assay to identify small molecule agonists of the retinoic acid receptor (RAR) signaling pathway (AID 1159553)
In short: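 Reporter readout comes from luciferase under RARE control in C3RL4 cells; compound exposure lasts 6 hr at 37 C in 5% CO2, and luminescence is recorded following a 30 min room-temperature incubation with reagent.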
% is set by controls: 0 for no effect and ±100 for the full control effect.

CSc1ccc(C=O)cc1
inactive: Potency [1] | Potency [2] | Potency [3] | Potency [4] | Potency [5] | outcome [6] | outcome [7] | outcome [8]

COc1cc(C(=O)N2CCOCC2)cc(OC)c1OC
inactive: Potency [1] | Potency [2] | Potency [4] | Potency [5] | outcome [6] | outcome [7] | outcome [8]

COc1nc(C)nc(N)n1
inactive: Potency [1] | Potency [2] | Potency [4] | Potency [5] | outcome [6] | outcome [8]

NCCNC(=O)c1ccc(Cl)cn1
inactive: Potency [1] | Potency [2] | Potency [4] | outcome [6] | outcome [7] | outcome [8] | Potency [9] | Potency [10]

C=C(C)[C@H]1CC=C(C)CC1
inactive: Potency [1] | Potency [2] | Potency [4] | Potency [5] | outcome [6] | outcome [7] | Potency [11] | Potency [12] | outcome [8]

Cc1cc(C)c(NC(=O)CN(CC(=O)O)CC(=O)O)c(C)c1Br
inactive: Potency [1] | Potency [2] | outcome [13] | Potency [5] | outcome [7] | Potency [12] | outcome [8]

NCC[C@H](O)C(=O)N[C@@H]1C[C@H](N)[C@@H](O[C@H]2O[C@H](CN)[C@@H](O)[C@H](O)[C@H]2O)[C@H](O)[C@H]1O[C@H]1O[C@H](CO)[C@@H](O)[C@H](N)[C@H]1O
inactive: activation [1] 7.2% [at 0.29 µM] | activity change, negative = cytotoxicity [2] 9.63% [at 0.29 µM] | activity change, negative = cytotoxicity [13] 2.52% [at 0.349 µM] | activity change, negative = inhibition [5] -1.73% [at 0.435 µM] | activity, negative = inhibition [11] -4.74% [at 0.349 µM] | activation [12] 1.57% [at 0.349 µM] | viability change, negative = cytotoxic [8] 1.22% [at 0.349 µM]

Nc1nc2c(ncn2CCC(CO)CO)c(=O)[nH]1
inactive: Potency [1] | Potency [2] | Potency [4] | Potency [5] | outcome [6] | outcome [7] | outcome [8] | Potency [9] | Potency [10]

CCCc1ccccc1O
inactive: Potency [1] | Potency [2] | Potency [4] | Potency [5] | outcome [6] | outcome [7] | Potency [11] | Potency [12] | outcome [8]

CC1(C)SC(C)(C)SC(C)(C)S1
inactive: Potency [1] | Potency [2] | Potency [4] | Potency [5] | outcome [8] | Potency [9] | Potency [10]

Cc1ccc(Nc2ccc(O)c3c2C(=O)c2ccccc2C3=O)cc1
inactive: Potency [1] | Potency [2] | Potency [5] | outcome [6] | outcome [7] | Potency [11] | Potency [12] | outcome [8]

N#CCN(CC#N)CCN(CC#N)CC#N
inactive: Potency [1] | Potency [2] | Potency [4] | Potency [5] | outcome [6] | outcome [7] | Potency [12] | outcome [8]

Fc1ccccc1-c1ccccc1
inactive: Potency [1] | Potency [2] | Potency [4] | Potency [5] | outcome [6] | outcome [7] | Potency [11] | Potency [12] | outcome [8]

C[N+](C)(C)CC[N+]1(C)Cc2c(Cl)c(Cl)c(Cl)c(Cl)c2C1
inactive: Potency [1] | Potency [2] | outcome [13] | Potency [5] | outcome [7] | outcome [8]

NC(=O)c1ncn([C@@H]2O[C@H](CO)[C@@H](O)[C@H]2O)c1N
inactive: Potency [1] | Potency [2] | Potency [3] | Potency [14] | Potency [4] | Potency [5] | outcome [7] | Potency [11] | Potency [12] | outcome [8]

CCC(C)(C)C1CCC(OC)CC1 (stereo not drawn)
inactive: Potency [1] | Potency [2] | Potency [4] | Potency [5] | outcome [7] | Potency [11] | Potency [12] | outcome [8] | Potency [9] | Potency [10]

COCc1ccc(COC)cc1
inactive: Potency [1] | Potency [2] | Potency [4] | outcome [6] | outcome [7] | Potency [11] | Potency [12] | outcome [8]

O=C(O)c1ccccc1S
inactive: Potency [1] | Potency [2] | Potency [4] | Potency [5] | outcome [6] | outcome [7] | Potency [11] | Potency [12] | outcome [8]

CCc1cc(S(=O)(=O)O)c2cc(C(C)C)cccc1-2
inactive: Potency [1] | outcome [13] | Potency [4] | Potency [5] | outcome [6] | outcome [7] | outcome [8]

CC(C)(O)C(=O)c1ccc(OCCO)cc1
inactive: Potency [1] | Potency [2] | outcome [7] | outcome [8]

CCCCCC[C@@H](CCC)C(=O)O
inactive: Potency [1] | outcome [13] | Potency [3] | Potency [14] | Potency [4] | Potency [5] | outcome [6] | outcome [7] | Potency [11] | Potency [12] | outcome [8] | Potency [9] | Potency [10]

O=c1[nH]c(=O)n([C@H]2O[C@H](CO)[C@@H](O)[C@@H]2O)cc1/C=C\Br
inactive: Potency [1] | outcome [13] | Potency [4] | Potency [5] | outcome [6] | outcome [7] | Potency [11] | Potency [12] | outcome [8]

CCC(=O)c1cccc(Cl)c1
inactive: Potency [1] | outcome [13] | Potency [3] | Potency [14] | Potency [4] | Potency [5] | outcome [7] | outcome [8]

CCCCCCCCC=O
inactive: Potency [1] | outcome [13] | Potency [4] | Potency [5] | outcome [6] | outcome [7] | Potency [11] | Potency [12] | outcome [8] | Potency [9] | Potency [10]

NC(N)=NS(=O)(=O)c1ccc(N)cc1
inactive: Potency [1] | Potency [2] | Potency [5] | outcome [6] | outcome [7] | outcome [8]
